Laboratory results as given in the supplement of paper PMC4022240.
± gives the standard deviation.

Key:
Experiment in all cases: peptide microarray binding signal (635 nm), min-max normalized on array (fraction of array maximum); higher = stronger binding
[1] = target: T1, HaloTag-ATRX ADD domain (163-292)
T1 chain: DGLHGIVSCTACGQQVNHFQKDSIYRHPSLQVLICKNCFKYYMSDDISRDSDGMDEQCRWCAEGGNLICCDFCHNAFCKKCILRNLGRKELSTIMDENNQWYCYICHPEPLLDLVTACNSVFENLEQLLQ
Summary of the method: (§1)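 Triplicate spots of histone 13-mer peptide–cellulose conjugates with a Cy3 tracer were printed on nitrocellulose and probed for 1 h at 4°C with biotin-labelled HaloTag reader fusions (10 nM to 1 μM) plus streptavidin-Alexa Fluor 647 or rabbit histone antibodies (1:10,000 to 1:2,000) plus anti-rabbit Alexa 647. An Axon GenePix 4000B read the 635 nm channel. Binding signal is the spot-triplicate mean intensity after min-max scaling within each library.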

[2] = target: HaloTag-ING2 PHD (mouse Ing2 200-280)
Summary of the method: as §1

[3] = target: anti-H3K4me3 antibody ab8580
Summary of the method: as §1

[4] = target: anti-H3K9me3 antibody ab8898
Summary of the method: as §1

[5] = peptide region: H3 5-17, peptide modifications: H3K9ac H3K14me1, binder concentration: 1:2,000 dilution
[6] = peptide region: H3 5-17, peptide modifications: H3K9ac H3K14me1, binder concentration: 1:10,000 dilution
[7] = peptide region: H3 5-17, binder concentration: 1:2,000 dilution
[8] = peptide region: H3 5-17, binder concentration: 1:10,000 dilution
[9] = peptide region: H3 1-13, peptide modifications: H3T6ph H3R8me2s, binder concentration: 1:2,000 dilution
[10] = peptide region: H3 1-13, peptide modifications: H3T6ph H3R8me2s, binder concentration: 1:10,000 dilution
[11] = peptide region: H3 1-13, peptide modifications: H3T3ph H3K9me1, binder concentration: 1:2,000 dilution
[12] = peptide region: H3 1-13, peptide modifications: H3T3ph H3K9me1, binder concentration: 1:10,000 dilution
[13] = peptide region: H3 1-13, peptide modifications: H3T6ph H3K9me3, binder concentration: 1:2,000 dilution
[14] = peptide region: H3 1-13, peptide modifications: H3T6ph H3K9me3, binder concentration: 1:10,000 dilution
[15] = peptide region: H3 1-13, peptide modifications: H3T3ph, binder concentration: 1:2,000 dilution
[16] = peptide region: H3 1-13, peptide modifications: H3T3ph, binder concentration: 1:10,000 dilution
[17] = peptide region: H3 1-13, peptide modifications: H3T3ph H3K4me3, binder concentration: 1:2,000 dilution
[18] = peptide region: H3 1-13, peptide modifications: H3T3ph H3K4me3, binder concentration: 1:10,000 dilution
[19] = peptide region: H3 1-13, peptide modifications: H3T6ph H3R8me2a, binder concentration: 1:2,000 dilution
[20] = peptide region: H3 1-13, peptide modifications: H3T6ph H3R8me2a, binder concentration: 1:10,000 dilution
[21] = peptide region: H3 1-13, peptide modifications: H3T6ph H3R8cit, binder concentration: 1:2,000 dilution
[22] = peptide region: H3 1-13, peptide modifications: H3T6ph H3R8cit, binder concentration: 1:10,000 dilution
[23] = peptide region: H3 1-13, peptide modifications: H3T3ph H3K9me3, binder concentration: 1:2,000 dilution
[24] = peptide region: H3 1-13, peptide modifications: H3T3ph H3K9me3, binder concentration: 1:10,000 dilution

Binder: QTARKSTGGKAPR [H3 5-17 Q T A R Kac S T G G Kme A P R]
- peptide microarray binding signal ([1]; peptide region: H3 5-17, peptide modifications: H3K9ac H3K14me1, binder concentration: 50 nM): 0.00746 ± 0.00018
- peptide microarray binding signal ([1]; peptide region: H3 5-17, peptide modifications: H3K9ac H3K14me1, binder concentration: 500 nM): 0.024 ± 0.0017
- peptide microarray binding signal ([2]; peptide region: H3 5-17, peptide modifications: H3K9ac H3K14me1, binder concentration: 10 nM): 0.023 ± 0.0062
- peptide microarray binding signal ([2]; peptide region: H3 5-17, peptide modifications: H3K9ac H3K14me1, binder concentration: 100 nM): 0.0497 ± 0.004
- peptide microarray binding signal [3, 5]: 0.00345 ± 0.00048
- peptide microarray binding signal [3, 6]: 0.00205 ± 3.8e-05
- peptide microarray binding signal [4, 5]: 0.0192 ± 0.002
- peptide microarray binding signal [4, 6]: 0.00882 ± 0.00058

Binder: QTARKSTGGKAPR [H3 5-17 Q T A R K S T G G K A P R]
- peptide microarray binding signal ([1]; peptide region: H3 5-17, binder concentration: 50 nM): 0.00796 ± 0.00026
- peptide microarray binding signal ([1]; peptide region: H3 5-17, binder concentration: 500 nM): 0.00462 ± 0.00035
- peptide microarray binding signal ([2]; peptide region: H3 5-17, binder concentration: 10 nM): 0.00376 ± 7.2e-05
- peptide microarray binding signal ([2]; peptide region: H3 5-17, binder concentration: 100 nM): 0.00489 ± 0.00045
- peptide microarray binding signal [3, 7]: 0.000982 ± 8.5e-05
- peptide microarray binding signal [3, 8]: 0.00143 ± 0.00013
- peptide microarray binding signal [4, 7]: 0.00242 ± 0.0011
- peptide microarray binding signal [4, 8]: 0.00265 ± 0.00021

Binder: ARTKQTARKSTGG [H3 1-13 A R T K Q Tph A Rme2s K S T G G]
- peptide microarray binding signal ([1]; peptide region: H3 1-13, peptide modifications: H3T6ph H3R8me2s, binder concentration: 50 nM): 0.0201 ± 0.0019
- peptide microarray binding signal ([1]; peptide region: H3 1-13, peptide modifications: H3T6ph H3R8me2s, binder concentration: 500 nM): 0.0152 ± 0.0026
- peptide microarray binding signal ([2]; peptide region: H3 1-13, peptide modifications: H3T6ph H3R8me2s, binder concentration: 10 nM): 0.0119 ± 0.00043
- peptide microarray binding signal ([2]; peptide region: H3 1-13, peptide modifications: H3T6ph H3R8me2s, binder concentration: 100 nM): 0.0145 ± 0.00066
- peptide microarray binding signal [3, 9]: 0.00287 ± 9.2e-05
- peptide microarray binding signal [3, 10]: 0.000571
- peptide microarray binding signal [4, 9]: 0.0029 ± 6.7e-05
- peptide microarray binding signal [4, 10]: 0.00646 ± 0.0018

Binder: ARTKQTARKSTGG [H3 1-13 A R Tph K Q T A R Kme S T G G]
- peptide microarray binding signal ([1]; peptide region: H3 1-13, peptide modifications: H3T3ph H3K9me1, binder concentration: 50 nM): 0.00815 ± 8.5e-05
- peptide microarray binding signal ([1]; peptide region: H3 1-13, peptide modifications: H3T3ph H3K9me1, binder concentration: 500 nM): 0.0174 ± 0.0014
- peptide microarray binding signal ([2]; peptide region: H3 1-13, peptide modifications: H3T3ph H3K9me1, binder concentration: 10 nM): 0.0307 ± 0.0023
- peptide microarray binding signal ([2]; peptide region: H3 1-13, peptide modifications: H3T3ph H3K9me1, binder concentration: 100 nM): 0.0507 ± 0.004
- peptide microarray binding signal [3, 11]: 0.00859 ± 0.0018
- peptide microarray binding signal [3, 12]: 0.0167 ± 0.0032
- peptide microarray binding signal [4, 11]: 0.00692 ± 0.00099
- peptide microarray binding signal [4, 12]: 0.0053 ± 0.00068

Binder: ARTKQTARKSTGG [H3 1-13 A R T K Q Tph A R Kme3 S T G G]
- peptide microarray binding signal ([1]; peptide region: H3 1-13, peptide modifications: H3T6ph H3K9me3, binder concentration: 50 nM): 0.007335 ± 6.2e-05
- peptide microarray binding signal ([1]; peptide region: H3 1-13, peptide modifications: H3T6ph H3K9me3, binder concentration: 500 nM): 0.01343 ± 9.1e-05
- peptide microarray binding signal ([2]; peptide region: H3 1-13, peptide modifications: H3T6ph H3K9me3, binder concentration: 10 nM): 0.0229 ± 0.0005
- peptide microarray binding signal ([2]; peptide region: H3 1-13, peptide modifications: H3T6ph H3K9me3, binder concentration: 100 nM): 0.0339 ± 0.003
- peptide microarray binding signal [3, 13]: 0.0494 ± 0.0093
- peptide microarray binding signal [3, 14]: 0.0422 ± 0.0078
- peptide microarray binding signal [4, 13]: 0.269 ± 0.024
- peptide microarray binding signal [4, 14]: 0.17 ± 0.021

Binder: ARTKQTARKSTGG [H3 1-13 A R Tph K Q T A R K S T G G]
- peptide microarray binding signal ([1]; peptide region: H3 1-13, peptide modifications: H3T3ph, binder concentration: 50 nM): 0.01044 ± 0.0001
- peptide microarray binding signal ([1]; peptide region: H3 1-13, peptide modifications: H3T3ph, binder concentration: 500 nM): 0.0136 ± 0.0015
- peptide microarray binding signal ([2]; peptide region: H3 1-13, peptide modifications: H3T3ph, binder concentration: 10 nM): 0.0146 ± 0.00026
- peptide microarray binding signal ([2]; peptide region: H3 1-13, peptide modifications: H3T3ph, binder concentration: 100 nM): 0.0137 ± 0.0036
- peptide microarray binding signal [3, 15]: 0.00119 ± 5e-05
- peptide microarray binding signal [3, 16]: 0.002568 ± 2.3e-05
- peptide microarray binding signal [4, 15]: 0.00137 ± 6.5e-05
- peptide microarray binding signal [4, 16]: 0.002998 ± 2.6e-05

Binder: ARTKQTARKSTGG [H3 1-13 A R Tph Kme3 Q T A R K S T G G]
- peptide microarray binding signal ([1]; peptide region: H3 1-13, peptide modifications: H3T3ph H3K4me3, binder concentration: 50 nM): 0.00583 ± 0.0002
- peptide microarray binding signal ([1]; peptide region: H3 1-13, peptide modifications: H3T3ph H3K4me3, binder concentration: 500 nM): 0.0119 ± 0.00039
- peptide microarray binding signal ([2]; peptide region: H3 1-13, peptide modifications: H3T3ph H3K4me3, binder concentration: 10 nM): 0.0508 ± 0.0034
- peptide microarray binding signal ([2]; peptide region: H3 1-13, peptide modifications: H3T3ph H3K4me3, binder concentration: 100 nM): 0.103 ± 0.049
- peptide microarray binding signal [3, 17]: 0.277 ± 0.065
- peptide microarray binding signal [3, 18]: 0.724 ± 0.2
- peptide microarray binding signal [4, 17]: 0.055 ± 0.0067
- peptide microarray binding signal [4, 18]: 0.017 ± 0.00063

Binder: ARTKQTARKSTGG [H3 1-13 A R T K Q Tph A Rme2a K S T G G]
- peptide microarray binding signal ([1]; peptide region: H3 1-13, peptide modifications: H3T6ph H3R8me2a, binder concentration: 50 nM): 0.00677 ± 0.00082
- peptide microarray binding signal ([1]; peptide region: H3 1-13, peptide modifications: H3T6ph H3R8me2a, binder concentration: 500 nM): 0.0179 ± 0.002
- peptide microarray binding signal ([2]; peptide region: H3 1-13, peptide modifications: H3T6ph H3R8me2a, binder concentration: 10 nM): 0.00961 ± 0.00061
- peptide microarray binding signal ([2]; peptide region: H3 1-13, peptide modifications: H3T6ph H3R8me2a, binder concentration: 100 nM): 0.054 ± 0.0051
- peptide microarray binding signal [3, 19]: 0.00166 ± 0.00015
- peptide microarray binding signal [3, 20]: 0.0012 ± 1.2e-05
- peptide microarray binding signal [4, 19]: 0.00384 ± 0.00058
- peptide microarray binding signal [4, 20]: 0.00185 ± 6.1e-05

Binder: ARTKQTARKSTGG [H3 1-13 A R T K Q Tph A Rcit K S T G G]
- peptide microarray binding signal ([1]; peptide region: H3 1-13, peptide modifications: H3T6ph H3R8cit, binder concentration: 50 nM): 0.00461 ± 9.2e-05
- peptide microarray binding signal ([1]; peptide region: H3 1-13, peptide modifications: H3T6ph H3R8cit, binder concentration: 500 nM): 0.00667 ± 0.00019
- peptide microarray binding signal ([2]; peptide region: H3 1-13, peptide modifications: H3T6ph H3R8cit, binder concentration: 10 nM): 0.004536 ± 4e-05
- peptide microarray binding signal ([2]; peptide region: H3 1-13, peptide modifications: H3T6ph H3R8cit, binder concentration: 100 nM): 0.00652 ± 0.00029
- peptide microarray binding signal [3, 21]: 0.000396
- peptide microarray binding signal [3, 22]: 0.000114 ± 1.3e-06
- peptide microarray binding signal [4, 21]: 0.000332 ± 8.8e-06
- peptide microarray binding signal [4, 22]: 0.000807 ± 2.5e-05

Binder: ARTKQTARKSTGG [H3 1-13 A R Tph K Q T A R Kme3 S T G G]
- peptide microarray binding signal ([1]; peptide region: H3 1-13, peptide modifications: H3T3ph H3K9me3, binder concentration: 50 nM): 0.0613 ± 0.011
- peptide microarray binding signal ([1]; peptide region: H3 1-13, peptide modifications: H3T3ph H3K9me3, binder concentration: 500 nM): 0.122 ± 0.03
- peptide microarray binding signal ([2]; peptide region: H3 1-13, peptide modifications: H3T3ph H3K9me3, binder concentration: 10 nM): 0.0186 ± 0.0018
- peptide microarray binding signal ([2]; peptide region: H3 1-13, peptide modifications: H3T3ph H3K9me3, binder concentration: 100 nM): 0.0397 ± 0.0029
- peptide microarray binding signal [3, 23]: 0.122 ± 0.066
- peptide microarray binding signal [3, 24]: 0.0819 ± 0.021
- peptide microarray binding signal [4, 23]: 0.459 ± 0.036
- peptide microarray binding signal [4, 24]: 0.387 ± 0.046
